HT1080 IDH1KD tx: qHTS for induction of synthetic lethality in tumor cells producing 2HG: qHTS for the HT-1080-IDH1KD cell line. HT-1080 IDH1 knockdown viability, ATP luminescence, 48 h. Potency, µM (series often up to 46.1 µM), for inactives: at the top dose activity, negative = toxicity, usual class: cytotoxic. AID 686971, 2013. hit rate 2% among 360,000;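 also: potency is read from the fitted curve at half-maximal effect; 0% = DMSO wells and -100% = cell-free medium wells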
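Cytotoxicity counter-line: IDH1KD HT-1080, 48 h, CellTiter-Glo. Curves classed by r2, magnitude and activity.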
ELG1 repair inh: qHTS screen for small molecules that inhibit ELG1-dependent DNA repair in human embryonic kidney (HEK293T) cells expressing luciferase-tagged ELG1; HEK293T ELG1-luciferase reporter, luminescence, 16 h; DNA damage induced by 5-fluorouridine; Potency, µM (titrated, usually from 46.1 µM), for inactives: at the top dose activity change, negative = inhibition, actives largely listed as inhibitors; hit rate 2.3% among 330,000; AID 504467, 2011; also: potency is read from the fitted curve at half-maximal effect; nearly all actives have a fitted effect of over 55% in size
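In this reporter screen, reduction of luminescence relative to DMSO vehicle indicated activity. Compounds and 5-fluorouridine were added together to 2,000 cells per well, incubated for 16 hr at 37 °C, then developed with ONE-Glo.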
IL1B secr inh: qHTS for Inhibitors of Inflammasome Signaling: IL-1-beta AlphaLISA Primary Screen; activity change, % at 57.5 µM; hit rate 4.7% among 360,000; THP-1 LPS/ATP IL-1B secretion, AlphaLISA, 16 h; hits give low values; AID 743279, 2014; in the data active = activity change below about -50%; inconclusive = mostly about -30% to -49%
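THP-1 cells pretreated 1 hr with compounds (up to 57.5 uM final), then stimulated with LPS (250 ng/mL final) plus ATP (1.25 mM final); secreted IL-1B measured by AlphaLISA after 16 hr, decreased signal indicating inhibition.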
HT1080NT lethal: qHTS for induction of synthetic lethality in tumor cells producing 2HG: qHTS for the HT-1080-NT fibrosarcoma cell line. AID 686970, 2013. HT-1080-NT fibrosarcoma viability, CellTiter-Glo ATP luminescence, 48 h. Potency, µM (titrated, usually from 46.1 µM), for inactives: top-dose activity, negative = less viability, hits mostly cytotoxic. hit rate 1.6% among 360,000;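 also: NT is the 2HG producing partner of a matched IDH1 knockdown line; potency is read from the fitted curve at half-maximal effect; 0% = DMSO-treated cells and -100% = media-only wells without cells; nearly all actives have a fitted effect of over 55% in size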
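Fibrosarcoma NT cells, 750 per well in 5% FBS RPMI, were exposed to compound for 48 hours. Viability: CellTiter-Glo luminescence.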
TDP1 cell noCPT: qHTS for Inhibitors of human tyrosyl-DNA phosphodiesterase 1 (TDP1): qHTS in cells in absence of CPT; hit rate 15% among 420,000; Potency, µM (titrated, usually from 46.2 µM), inactives show at the highest dose activity change, negative = growth inhibition, most hits filed as inhibitors; AID 686978, 2013; DT40 Tdp1-/- hTDP1 cells, no CPT, ATP luminescence, 48 h; also: potency is read from the fitted curve at half-maximal effect; nearly all actives have a fitted effect of over 55% in size
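Luminescent ATP content (CellTiter-Glo) served as the growth readout. Knockout chicken DT40 cells expressing human TDP1 were exposed to compounds without camptothecin for a minimum 48 hr at 37 °C.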
DT40 TDP1 CPT: qHTS for Inhibitors of human tyrosyl-DNA phosphodiesterase 1 (TDP1): qHTS in cells in presence of CPT. chicken DT40 Tdp1-/-;hTDP1 cells + 20 nM CPT, ATP luminescence, 48 h. hit rate 12% among 420,000. Potency, µM (highest dose often 46.2 µM), inactives show at the top dose activity change, negative = growth inhibition, usual class: inhibitors. AID 686979, 2013; also: potency is read from the fitted curve at half-maximal effect; nearly all actives have a fitted effect of over 55% in size
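Chicken DT40 Tdp1-/- cells complemented with human TDP1, 400 cells/well, exposed to compounds plus 20 nM camptothecin for at least 48 h at 37 C; viability read as ATP content by CellTiter-Glo luminescence.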
Active calls of the source: *; i = inactive; ? = inconclusive; . = no result given. Only some compounds are listed: those with a hit (about 19% of all), similar ones and a draw of the others. Unless noted, calls follow the shape of the dose curve; as a rule, active = well fitted curve in the direction sought with a large enough effect; inconclusive = small, poorly fitted or top-dose-only effect, or another doubt; inactive = no such curve, though single readings can be large; an effect the other way counts as inactive or inconclusive. Unless noted, % is scaled to controls: 0 for no effect and ±100 for the full control effect.

SMILES | HT1080 IDH1KD tx | ELG1 repair inh | IL1B secr inh | HT1080NT lethal | TDP1 cell noCPT | DT40 TDP1 CPT
CNc1ncnc2c1ncn2[C@H]1CN(CCOC)C[C@@H](CO)O1 | 27% | . | 31 | 0% | ? | -16%
COc1ccc(/C=N/NC(=O)c2ccc(N(C)S(=O)(=O)c3ccccc3)cc2)cc1 | -10% | ? | -22 | -2% | 23µM* | ?
CC(Nc1nc(-c2ccc(F)cc2)cs1)c1nc2cc(Cl)c(N3CCCCC3)cc2n1CCOCCO (stereo unspecified) | ? | . | -75* | ? | 21µM* | 16µM*
CCCNC(=O)N[C@H]1CC[C@@H](CCn2cc(-c3cccc(F)c3)nn2)O[C@@H]1CO | 23% | . | 17 | 14% | -4% | -8%
CCOc1ccc(CNC(=O)CSc2nnc(C)c3c(C)n(-c4ccc(Cl)cc4)nc23)cc1 | . | . | . | . | -16% | ?
NC(c1csc(NC(=O)Nc2ccccc2)n1)C1CCCCC1 (stereo unspecified) | ? | . | ? | ? | 15µM* | ?
CC(=O)C1(O)CCC2C3CC(C)C4=CC(=O)C=CC4(C)C3(F)C(O)CC21C (stereo unspecified) | ? | . | -54* | ? | -28% | ?
Cc1ccc(C(NC(=O)N2CCOCC2)C(Cl)(Cl)Cl)cc1F (stereo unspecified) | -2% | -16% | 5 | 1% | -24% | ?
COc1ccc(-c2noc(C(C)NC(=O)c3ccco3)n2)cc1 (stereo unspecified) | . | . | . | . | 15µM* | 18µM*
CS(=O)(=O)N(CC(=O)N/N=C/c1cc2c(cc1Br)OCO2)c1ccccc1Br | -12% | -27% | ? | -2% | 15µM* | ?
c1ccc2c3c([nH]c2c1)-c1[nH]ncc1CC3 | -29% | -17% | -28 | ? | ? | 16µM*
O=C(C[n+]1cccc(I)c1)c1ccc(F)cc1 | . | . | . | . | -28% | -19%
FC(F)(F)c1ccccc1-c1nc(-c2ccncc2)no1 | -5% | ? | 0 | 0% | -23% | -10%
CCOC(=O)c1c(NC(=O)CN2CCN(C(=O)c3ccco3)CC2)sc2c1CCCC2 | -4% | 21µM* | 82 | 0% | -1% | -13%
Cc1ccc(N2C(=O)C(CC(=O)Nc3cccc(F)c3)N(CCc3ccccc3F)C2=O)cc1 (stereo unspecified) | . | . | . | . | 21µM* | 16µM*
CNC(=O)c1ccc(-c2cc3onc(-c4ccccc4)c3c(=O)n2C)cc1 | 1% | ? | 0 | -1% | 23µM* | 18µM*
CSCCC(NC(=O)c1ccc([N+](=O)[O-])cc1Cl)C(=O)OC1CCCCC1=O (stereo unspecified) | 9% | 20% | 3 | -3% | 9% | -16%
N#Cc1nc(-c2ccccc2Cl)oc1N1CCOCC1 | -20% | 15% | -23 | ? | ? | ?
CCCC[C@H](CC(=O)c1ccccc1)[C@@H](OC(C)=O)C(=O)Oc1c(C(C)C)cccc1C(C)C | 9% | -14% | 16 | 12% | ? | 13µM*
CCCCCn1c(=O)[nH]c2cc(C(=O)NCCN(CC)CC)ccc2c1=O | ? | -2% | -12 | ? | 21µM* | 9.2µM*
